# Cycloheximide cs: Cycloheximide Counterscreen for Small Molecule Inhibitors of Shiga Toxin; cell reporter, cycloheximide protein synthesis inhibition counterscreen; max response, %; actives 12% (n = 300,000); in the data active means max response mostly above about 13%, no sharp cut-off; inactive means mostly below about 14%; further: read at 38.3 µM for the half of the compounds with a filed dose; 0% is about no effect
# Pf growth 48h: Primary qHTS for delayed death inhibitors of the malarial parasite plastid, 48 hour incubation | Potency, µM (doses to about 28.7 µM), for the others: at the top dose activity change, negative = inhibition, actives largely listed as inhibitors | actives 5.9% (n = 310,000) | P. falciparum luciferase growth in erythrocytes, 48 h; further: potency means the concentration at half of the fitted maximal effect; on the % scale 0 is the no-effect control and ±100 the full control effect
#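 Read-out is firefly luciferase luminescence from an integrated reporter in P. falciparum, so falling signal marks reduced parasite growth. Infected erythrocytes were at 2% hematocrit and 0.1% parasitemia (final) in Albumax-supplemented RPMI 1640.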
# Shiga toxin inh: A qHTS for Small Molecule Inhibitors of Shiga Toxin | Vero cells, Shiga toxin protein synthesis inhibition reporter | AID 2315, 2010 | inhibition, % at 38.7 µM | actives 9.2% (n = 290,000); in the data active means inhibition mostly above about 28%, no sharp cut-off; inactive means mostly below about 43%; further: 0% is about no effect
# Pf growth 96h: Primary qHTS for delayed death inhibitors of the malarial parasite plastid, 96 hour incubation. P. falciparum luciferase reporter growth, 96 h. Potency, µM (titrated, usually from 28.7 µM), without a hit: at the top dose activity change, negative = inhibition, most hits filed as inhibitors. actives 6.9% (n = 320,000). AID 504834, 2011; further: potency means the concentration at half of the fitted maximal effect; on the % scale 0 is the no-effect control and ±100 the full control effect
#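 Compounds incubated with erythrocytes infected by luciferase-expressing P. falciparum (2% hematocrit, 0.05% parasitemia final) for 96 hours, 37 C in 5% CO2. Growth inhibition scored as decreased luciferase luminescence.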
# HCMV inh: qHTS Assay for inhibitors of the human cytomegalovirus (HCMV). actives 4.5% (n = 410,000). activity change, negative = inhibition, % at 57.5 µM. HFF cells, HCMV-luciferase reporter, 72 h; stronger effect = lower value; in the data active means activity change below about -60%; inconclusive means no clear call, values can overlap the other calls; inactive means above about -39%; further: on the % scale 0 is the no-effect control and ±100 the full control effect
#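 Inhibition of viral replication was scored as loss of reporter luminescence in HFFs infected with HCMV-luciferase (MOI 1 PFU/cell) for 72 h; compounds tested at 2 doses, normalized to buffer and Salinomycin controls.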
# Numbers without * were called inactive; ? = inconclusive; nt = not tested or not shown; ! = not active in a repeat; [ ] = remark or other dose. Shown are actives, neighbours in structure and some others; about 20% of the full set was active somewhere. Unless noted, the call rests on the fitted dose curve; in most records, active means well fitted inhibition curve with a large enough effect; inconclusive means small, poorly fitted or top-dose-only effect, or another doubt; inactive means no such curve, though single readings can be large or run the other way.
SMILES,Cycloheximide cs,Pf growth 48h,Shiga toxin inh,Pf growth 96h,HCMV inh
O=C(NCCC1=CCCCC1)C1CCN(S(=O)(=O)c2cccc3nsnc23)CC1,-3.0,?,-6.6,1.85µM*,13.6
Cc1ccccc1Cn1cc(NC(=O)c2cc3nc(-c4ccco4)cc(C(F)(F)F)n3n2)cn1,0.5,?,-9.1,49.7%,-27.8
COc1ccc2cc(S(=O)(=O)N3CCCC3)ccc2c1,12.3,-1.1%,18.0,6.57µM*,-20.6
COc1ccccc1NC(=O)c1ccc2nsnc2c1,25.7*,173.7%,106.7*,-1.0%,28.4
COc1ccc(-c2c(C(C)=O)c(C)nc3sc4c(=O)[nH]nnc4c23)cc1,-2.5,-11.7%,14.2,-3.0%,50.4
N#Cc1ccc(/C=C(\C(=O)C(=O)O)c2ccc3ccccc3n2)cc1,56.9*,94.7%,73.5*,179.2%,26.8
Cc1sc(C2C(C#N)=C(N)N(c3ccc(Cl)cc3)C3=C2C(=O)CCC3)cc1CN1CCOCC1 (centres undefined),nt,nt,nt,nt,-27.7
O=C(Nc1cccnc1Cl)c1ccc2c(Cl)c3c(nc2c1)CCC3,22.7*,240.8%,43.7,-9.2%,1.6
Fc1ccccc1-c1nc(NCc2ccccc2)c2ccccc2n1,-2.3,?,1.8,?,-23.9
COc1cccc(CC(O)CC2c3c(cc4c(c3OC)OCO4)CCN2C)c1 (centres undefined),nt,nt,nt,nt,6.2
CCNC(=S)Nc1ccc2c(c1)c(=O)n(C)n2Cc1cccc(C(F)(F)F)c1,nt,nt,nt,nt,-7.0
COc1ccccc1CNC(=O)CN1C(=O)CSc2ccc(S(=O)(=O)N3CCCCC3)cc21,nt,nt,nt,nt,-20.0
CCN(C(=O)c1ccc(S(=O)(=O)N2CCCC2)cc1)C1CCS(=O)(=O)C1 (centres undefined),nt,10.3%,nt,20.8%,0.6
CSCC[C@H](NS(=O)(=O)c1ccc(C)cc1)C(=O)N1CCC(C(=O)N[C@@H](Cc2ccc(O)cc2)C(=O)O)CC1,-1.4,13.1%,-7.4,2.9%,10.0
O=C(COc1ccccc1)Nc1ccccc1N1CCN(c2ccccc2)CC1,0.7,?,-2.4,2.94µM*,-10.1
COc1ccc(S(=O)(=O)N(C)C[C@@H]2OCCCC[C@@H](C)Oc3ccc(NC(=O)NC(C)C)cc3C(=O)N([C@H](C)CO)C[C@@H]2C)cc1,nt,nt,nt,nt,21.3
COCCN(C(=O)Nc1ccccc1OC)c1nc2ccccc2s1,26.3*,-8.5%,29.5*,15.2%,-13.8
COC(=O)c1ccc(-c2noc(CN(C)CC3CCCCO3)n2)cc1 (centres undefined),42.5*,87.4%,54.3,?,0.0
COC(=O)[C@]1(C)N[C@H](CN(C)C(=O)COc2ccccc2)[C@@H]2C(=O)N(C)C(=O)[C@@H]21,nt,nt,nt,nt,17.7
C#CCOCCOCCOCCNc1nc(N2CCN(C(=O)CCCCCCCCCCNC(=O)[C@H]([C@@H](C)CC)n3cc(CCCCCN)nn3)CC2)nc(N2CCN(C(=O)CCCCCCCCCCNC(=O)[C@H](CCCCN)n3cc(CCCC(=O)O)nn3)CC2)n1,nt,11.7µM*,nt,?,nt
COC(=O)c1cc2oc3ccccc3c2n1CC(=O)Nc1ccc(Cl)cc1F,nt,nt,nt,nt,24.6
Cc1ccc(-c2cnn3c(N4CCOCC4)cc(C)nc23)cc1,68.0*,116.5%,107.8*,304.9%,-22.5
COc1cc(-c2noc(-c3ccc(NC4CCCCC4)c([N+](=O)[O-])c3)n2)cc(OC)c1OC,nt,nt,nt,nt,-1.1
Cc1cccc2sc(NC(=O)Cn3cccc3)nc12,-2.4,4.6%,7.6,-6.7%,58.7
O=C(Nc1nccs1)C1CCN(S(=O)(=O)c2cccs2)CC1,-2.1,0.0%,-15.9,2.4%,-27.7
SMILES,Cycloheximide cs,Pf growth 48h,Shiga toxin inh,Pf growth 96h,HCMV inh
Cc1ccnc(NC(=O)COc2ccc3oc4c(c3c2)CCCC4)c1,42.5*,125.2%,66.4*,11.7µM*,61.8
CCc1c(C)sc(NC(=O)c2cc(-c3ccc(OC)c(OC)c3)on2)c1C#N,12.1,78.7%,-16.7,nt,10.0
CC(=O)NC12CC3CC(C1)CC(C(=O)OCC(=O)c1ccc4c(c1)OCCO4)(C3)C2,44.8*,nt,80.1*,-14.5%,?
c1ccc(-c2nnc(SCc3nc4ccccc4[nH]3)n2Cc2ccco2)cc1,6.4,-4.5%,-5.5,0.7%,-68.1*
CC1(C(=O)NS(=O)(=O)c2cccc(Cl)c2)CCN1C(=O)Cc1ccsc1 (centres undefined),nt,nt,nt,nt,3.1
COc1ccccc1N1CCN(C2=NS(=O)(=O)c3ccccc32)CC1,11.6*,22.9%,1.9,7.7%,49.1
O=C(C1CC1)N1CCc2cc(S(=O)(=O)N3CCOCC3)ccc21,-3.0,10.3%,-13.6,20.5%,-36.5
C=C1c2ccccc2NC(=O)N1c1ccc(OC)cc1,12.2*,7.9%,36.0,15.7%,1.0
Cc1ccc(C2(C)NC(=O)N(CC(=O)N3CCN(S(=O)(=O)c4cccc(F)c4)CC3)C2=O)cc1 (centres undefined),-2.5,-18.7%,1.9,11.7µM*,6.6
COc1ccccc1C(=O)NCCC(=O)N1CCN(S(=O)(=O)c2ccc(Cl)cc2)CC1,nt,?,nt,13.1µM*,0.0
C[C@@H]1CC=C[C@H]2[C@H]1C(=O)N(Cc1ccccc1)[C@H]2c1ccc(/C=C/c2ccccc2)cc1F,-3.3,10.4µM*,-4.4,?,30.2
COc1ccc2[nH]c(=O)c(CN(Cc3ccccc3OC)Cc3nnnn3CC3CCCO3)cc2c1 (centres undefined),-2.7,?,-31.3,42.2%,-1.6
Nc1nc(N2CCN(C(=O)c3ccco3)CC2)nc2ccc(Br)cc12,25.4*,34.7%,50.1*,34.2%,nt
CCC(CC)C(=O)Nc1c(C(=O)N2CCN(c3ccccc3)CC2)oc2ccccc12,-3.1,10.4µM*,2.4,-9.2%,-78.9*!
O=C(O)[C@H]1Cc2ccccc2CN1S(=O)(=O)c1ccc(F)cc1,-4.1,44.8%,-2.4,21.5%,4.7
CCN(CC(=O)NCc1cccs1)C(=O)COc1ccc(C(N)=O)cc1,nt,3.8%,nt,?,8.1
Nc1nnc(C(c2ccccc2)c2ccccc2)s1,2.1,-9.4%,-3.5,-16.6%,4.6
O=C1c2ccccc2C(=O)N1CC(O)CNc1ccc(Br)cc1 (centres undefined),-2.8,4.0%,-2.7,?,0.9
CC(C)CNC(=O)CC(=O)N/N=C/c1cccs1,-3.2,12.9%,2.8,0.3%,-7.2
CCOC(=O)c1ccc(N2C(=O)c3n[nH]c(-c4cccs4)c3C2c2ccc(OC)cc2OC)cc1 (centres undefined),nt,nt,nt,nt,-91.6*
COc1ccc(C(=O)C/C(=C\C(=O)c2ccc(C)cc2)c2ccccc2)cc1,7.1,?,-15.8,10.4µM*,-97.9*
O=C(COc1ccccc1Br)Nc1ccc2c(c1)OCCCO2,46.7*,198.9%,65.6*,114.7%,?
N#CC1=C(N)N2C(=C(C#N)C13CCCC3)Nc1ccccc12,8.8*,5.6%,50.5*,?,-2.9
Cc1ccc(NC(=O)CN(C)S(=O)(=O)c2cnc[nH]2)cc1,nt,nt,nt,nt,23.4
COc1ccc(N2CCN(C(=O)C(=O)c3ccc(F)cc3)CC2)cc1,nt,nt,nt,nt,-25.4
Cc1ccccc1Cn1c(=O)n(CCCCC(=O)NCc2ccc3c(c2)OCO3)c(=O)c2ccccc21,nt,nt,nt,nt,-33.1
